# High-throughput results: PubChem, Broad Institute
# esBAF inh: SWI/SNF esBAF complex inhibition | AID 602393 | 2% of 350,000 active | mouse ES cells, Bmi1-luciferase knock-in reporter, 24 h; 100% = twice the neutral-well signal | reporter increase, % at 12.5 µM; in the data active means activation above about 40%; inconclusive means no clear call, values can overlap the other calls;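 further: a rise in the Bmi1 reporter signal indicates esBAF inhibition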
# MITF act: increases MITF-driven TRPM1 promoter luciferase signal. SK-MEL-5 TRPM1-promoter luciferase, 24 h; % of positive control, neutral wells = 0. activation, % at 12.5 µM. 0.75% of 300,000 active;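 active means mean activation of at least 80% with every replicate also reaching 80%; inconclusive means mean reaches 80% but some replicate falls short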
# C2C12 statin: suppression of simvastatin myotoxicity | C2C12 myotubes + simvastatin, ATP luminescence, 48 h; scaled: DMSO 0, geranylgeraniol control 100 | rescue of ATP level, % at 7.49 µM | 0.78% of 330,000 active;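 active means mean ATP rescue above about 67%, or every replicate alone reaching that limit, limit read from the data, passing the limit was not always enough; inconclusive means no clear call, values can overlap the other calls; inactive means mean under the limit and some replicate under it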;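 further: myotubes were challenged with 10 µM simvastatin during compound exposure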
# Rtt109 Vps75: inhibitors of Candida albicans Rtt109/Vps75 histone acetyltransferase; Q5AAJ8; purified Rtt109/Vps75, ThioGlo CoA-SH fluorescence, 4 h; inhibition, % at 34.9 µM; 0.16% of 330,000 active;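 active means inhibition of at least 50% in every replicate; inconclusive means best replicate reaches 50% inhibition but some replicates fall short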
# Target sequence (Q5AAJ8 whole entry, looked up): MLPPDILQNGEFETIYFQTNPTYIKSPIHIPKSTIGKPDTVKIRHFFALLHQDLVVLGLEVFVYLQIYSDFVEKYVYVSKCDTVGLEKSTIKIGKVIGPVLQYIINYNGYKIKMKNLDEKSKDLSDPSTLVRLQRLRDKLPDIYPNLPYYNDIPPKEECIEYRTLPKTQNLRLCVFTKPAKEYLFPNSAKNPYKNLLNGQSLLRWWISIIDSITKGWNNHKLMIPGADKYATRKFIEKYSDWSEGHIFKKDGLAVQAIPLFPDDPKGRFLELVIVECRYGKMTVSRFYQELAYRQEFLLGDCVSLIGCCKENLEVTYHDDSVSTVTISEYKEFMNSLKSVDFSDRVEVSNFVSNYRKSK
# Wnt bcat act: activates Wnt/beta-catenin signaling in a reporter cell assay. activation, % at 9.35 µM. 1.2% of 300,000 active. activator, plate reader; in the data active means activation above about 30%, passing the limit was not always enough; inconclusive means no clear call, values can overlap the other calls
# A number is an active result; i = inactive; ? = inconclusive; nt = not tested or not shown. Sampled rows, rich in hits. Any-hit rate of the full collection: about 3.1%.
SMILES,esBAF inh,MITF act,C2C12 statin,Rtt109 Vps75,Wnt bcat act
CCCC(=O)Nc1ccc2c(c1)c1ccccc1n2CC,nt,i,nt,i,i
COC(=O)[C@H](C)NC(=O)NC(C)CCc1ccccc1 (stereo not given in full),i,i,i,i,i
N#C/C(=C\c1ccc(O)c(Br)c1)C(=O)NCc1ccccc1,i,i,i,i,i
Cc1ccnc(NC(=O)CC(NC(=O)c2ccccc2Cl)c2ccccc2)c1 (stereo not given),52.3,i,i,i,i
Fc1ccc(C2=Nn3c(nnc3-c3n[nH]c4c3CCC4)SC2)cc1,i,i,114,i,i
CCc1ccc(/C(C)=N\Nc2ccc([N+](=O)[O-])cc2)cc1,44,nt,i,i,nt
CCCCN1C(=O)/C(=C/C=C2/CC(C)(C)CN2C)SC1=S,93,i,i,i,i
O=C(O)c1ccc(-n2c(/C=C/c3cccc([N+](=O)[O-])c3)nc3ccccc3c2=O)cc1,i,i,i,i,i
N#C/C(=C\c1ccc(O)c([N+](=O)[O-])c1)C(=O)NCc1ccccc1,i,i,i,i,47
CCCc1n[nH]c2c1/C(=N/O)CC(c1ccccc1)C2 (stereo not given),nt,i,nt,i,nt
CC(/C=C/c1ccc(N(C)C)cc1)=N/N=C1/NC(=O)CC(C(=O)Nc2ccc(Cl)cc2)S1 (stereo not given),nt,i,nt,i,nt
C[C@@H]1CN([C@H](C)CO)C(=O)c2cc(C#CC3CC3)cnc2O[C@H]1CN(C)C(=O)C1CCCCC1,nt,nt,i,nt,nt
Cc1nc(NC(C)C)c2cnn(CCc3ccccc3)c2n1,i,98,i,i,nt
CO[C@H]1CN(C)C(=O)c2cc(NS(C)(=O)=O)ccc2OC[C@H](C)N(C(=O)CN(C)C)C[C@@H]1C,i,nt,i,nt,nt
CCOC(=O)/C=C(/C)N1N=C(c2ccc(OC)cc2)CC1c1cccc([N+](=O)[O-])c1 (stereo not given),55,i,i,i,i
CC(C)c1ccc(NC(=O)NC(C)c2ccc3c(c2)OCO3)cc1 (stereo not given),nt,i,nt,58,i
CNC(=O)C[C@@H]1CC[C@H]2[C@H](COc3ccc(NC(=O)c4ccc(F)c(F)c4)cc3C(=O)N2C)O1,i,nt,i,nt,nt
O=C(CCl)N=c1sccn1Cc1ccccc1Cl,nt,i,nt,i,i
COc1ccc(N(C(=O)c2snc(C(N)=O)c2N)C(C(=O)NC2CCCCC2)c2ccc(C)o2)cc1 (stereo not given),i,i,75,i,i
CC1Sc2ccc(C(=O)Nc3ccccc3OC(F)F)cc2NC1=O (stereo not given),nt,i,nt,i,35
COc1ccccc1C(O)Cc1nc2ccccc2n1C (stereo not given),48.3,i,i,i,nt
O=C(C[C@@H]1CC[C@H]2[C@@H](COC[C@H](O)CN2Cc2ccc(Oc3ccccc3)cc2)O1)N1CCc2ccccc2C1,i,nt,i,nt,nt
CC=Cc1ccc2n(c1=O)C[C@H]1[C@H](CO)[C@@H](C(=O)NCC3CC3)N(C(=O)CC3CC3)[C@@H]21 (mixture of isomers),i,nt,i,nt,nt
Cc1cnc(C(=O)Nc2ccc(F)c(F)c2)cn1,62,i,i,i,nt
O=[N+]([O-])c1cccc(-c2ccc(C(=S)N3CCOCC3)o2)c1,i,i,i,nt,i
SMILES,esBAF inh,MITF act,C2C12 statin,Rtt109 Vps75,Wnt bcat act
CC(C)NC(=O)C1CCN(C(=O)c2ccc(-c3ccccc3)cc2)CC1,i,i,i,i,nt
CO[C@@H](CN(C)Cc1cc(F)ccc1F)[C@@H](C)CN(C(=O)Nc1ccc(C(F)(F)F)cc1)[C@@H](C)CO,i,nt,i,nt,nt
CSc1ccc(/C=N/NC(=O)c2ccc(C)c(C)c2)cc1,nt,i,nt,i,i
CCn1c(SCC(=O)c2ccc(C)cc2)nnc1-c1ccoc1C,88,nt,i,i,i
CCc1ccc(-c2ccc(SCC(=O)NC3CCCC3)nn2)cc1,47,nt,i,nt,i
COCCNC(=O)c1cc2oc3ccccc3c2n1C,72,nt,i,i,i
Cc1cc2sc3nc(=O)n(-c4ccccc4)c(=O)n3c2cc1C,nt,nt,nt,i,71
COc1cc2sc3cc(NCc4ccc(C)o4)ccc3c(=O)c2cc1OC,nt,109,nt,i,?
COc1ccc(/C=N/Nc2ccc(C(=O)O)cc2)cc1Br,i,i,i,i,i
CNC[C@@H]1Oc2ncc(Br)cc2C(=O)N([C@H](C)CO)C[C@H]1C,i,nt,i,nt,nt
COCC(=O)Nc1ccc2c(c1)C(=O)N(C)[C@H]1CC[C@H](CC(=O)NCc3ccc(OC)cc3)O[C@H]1CO2,i,nt,i,nt,nt
Cc1nnc(N/N=C/c2ccc([N+](=O)[O-])cc2)n1N,i,i,i,i,i
COc1ccc(/C=C/c2ccncc2)cc1,52.6,i,i,i,45.7
Cc1ccnc(NC(=O)CCC2CCCCC2)c1,49,nt,i,i,i
CCNC(=O)NC(=O)COc1ccccc1C#N,91.1,92.6,i,i,nt
COc1cc(/C=C2\SC(=S)N(NC(=O)c3ccc(O)c(OC)c3)C2=O)ccc1O,i,i,102.4,i,i
c1ccc(C2Nc3ccccc3Oc3ccccc32)cc1 (stereo not given),i,i,i,i,nt
Cc1nnc(NC(=O)c2cccc(S(=O)(=O)N3CCCC3)c2)s1,i,i,i,i,i
Cc1cccc(NC(=S)N/N=C/C(C)c2ccccc2)c1C (stereo not given),nt,i,nt,i,34
Cc1noc(C)c1S(=O)(=O)Nc1ccc2c(c1)C(=O)N([C@@H](C)CO)C[C@H](C)[C@H](CN(C)S(=O)(=O)c1c(C)noc1C)OCCCC[C@@H](C)O2,i,nt,nt,nt,nt
Cc1occc1-c1nnc(SCC(=O)c2ccc(Cl)cc2)n1CC1CCCO1 (stereo not given),i,i,137,i,i
O=C(Nc1cccc(F)c1)Nc1cccc(Cl)c1,55,i,i,i,i
O=C(Nc1cccc(Cl)c1)Nc1cccc(Cl)c1,i,i,nt,i,i
CC(/C=N/NC(=O)Cc1cccs1)=C\c1ccco1,nt,i,nt,i,nt
COc1cc(/C=C2/C(=N)N3N=C(CC(=O)N4CCOCC4)SC3=NC2=O)ccc1OCc1ccccc1F,i,i,i,i,nt
SMILES,esBAF inh,MITF act,C2C12 statin,Rtt109 Vps75,Wnt bcat act
COc1ccc2c(c1OC)C(=O)N(c1nccs1)C2,i,i,i,i,i
CCCCOC(=O)Nc1ccc(N2CCCCC2)cc1,i,nt,i,i,73.7
CCOC(=O)N1CCN(C(=O)c2ccc3oc(CCCc4ccccc4)nc3c2)CC1,81,i,i,i,34
COc1ccccc1C(=O)NCCC(=O)NC1CCCCC1C (stereo not given),i,i,i,i,i
CN(C)c1ccc(/C=C(/C#N)C(=O)NCc2ccccc2)o1,48,i,i,i,i
O=C(CCn1c(=O)c2ccccc2n(Cc2cccc([N+](=O)[O-])c2)c1=O)N1CCc2ccccc2C1,nt,i,nt,59,i
Cc1cccc(-c2nc(C#N)c(NC3CCCCC3)o2)c1,62,100,i,i,nt
CCCCCN=C(C)c1c(O)c2ccccc2oc1=O,58,i,i,i,i
